biological target: T1, ELF3 (Homo sapiens, UniProt P78545 1-371); assay: DAPPL (digital affinity profiling via proximity ligation, sequencing); 10 mM Tris-HCl pH 7.5, 50 mM NaCl, 1 mM DTT, 4% glycerol, room temperature, 30 min; GST-TFs on glutathione beads, 16-mer random dsDNA library, 0.1% formaldehyde crosslink after washing; high values mean tight binding; conditions: protein: recombinant; tags: N-terminal GST; dsDNA, one strand shown
T1 sequence: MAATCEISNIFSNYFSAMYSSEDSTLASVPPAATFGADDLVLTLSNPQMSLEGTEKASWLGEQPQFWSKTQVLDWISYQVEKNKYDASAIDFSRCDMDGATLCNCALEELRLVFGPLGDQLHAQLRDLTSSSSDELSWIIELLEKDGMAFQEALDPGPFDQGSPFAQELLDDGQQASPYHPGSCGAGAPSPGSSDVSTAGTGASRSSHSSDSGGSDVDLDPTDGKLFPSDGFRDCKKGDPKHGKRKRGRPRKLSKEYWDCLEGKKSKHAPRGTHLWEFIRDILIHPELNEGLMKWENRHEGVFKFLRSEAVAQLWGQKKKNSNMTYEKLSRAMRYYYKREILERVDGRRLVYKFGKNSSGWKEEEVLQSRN
In short: (§1)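 Human transcription factors were made in yeast as GST fusions, captured on glutathione beads and barcoded with DNA. With a tag-only sample included, the pool was incubated with 200 nmole of a random double-stranded 16-mer DNA library in Tris/NaCl/DTT/glycerol buffer at room temperature for 30 min, then crosslinked with 0.1% formaldehyde after washing, ligated by proximity, amplified and sequenced. For binding signal, each hexamer's read frequency for a factor is divided by its frequency for the tag-only sample.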

Sequence | binding signal
GTATCG | 1.13 fold enrichment (6-mer frequency, TF over GST control)
GTAGCC | 1.06 fold enrichment (6-mer frequency, TF over GST control)
GCGGCA | 1.01 fold enrichment (6-mer frequency, TF over GST control)
GACTTG | 1.08 fold enrichment (6-mer frequency, TF over GST control)
TGCGTC | 1.03 fold enrichment (6-mer frequency, TF over GST control)
ACAAGT | 1 fold enrichment (6-mer frequency, TF over GST control)
ACCAAG | 1.14 fold enrichment (6-mer frequency, TF over GST control)
CCGTTA | 1.01 fold enrichment (6-mer frequency, TF over GST control)
TAGTCA | 1.07 fold enrichment (6-mer frequency, TF over GST control)
CCTAGT | 1.04 fold enrichment (6-mer frequency, TF over GST control)
AGTTTA | 1.11 fold enrichment (6-mer frequency, TF over GST control)
CGGCAC | 1.1 fold enrichment (6-mer frequency, TF over GST control)
GTCAAA | 1 fold enrichment (6-mer frequency, TF over GST control)
GAAAGC | 1.06 fold enrichment (6-mer frequency, TF over GST control)
TCATAG | 1.04 fold enrichment (6-mer frequency, TF over GST control)
GACCCC | 1.04 fold enrichment (6-mer frequency, TF over GST control)
AGCCCA | 1.04 fold enrichment (6-mer frequency, TF over GST control)
CTAGTG | 1.01 fold enrichment (6-mer frequency, TF over GST control)

biological target: CRX (Homo sapiens, UniProt O43186 1-299); assay: as above; conditions: protein: recombinant; tags: N-terminal GST; dsDNA, one strand shown
Sequence (O43186 whole entry): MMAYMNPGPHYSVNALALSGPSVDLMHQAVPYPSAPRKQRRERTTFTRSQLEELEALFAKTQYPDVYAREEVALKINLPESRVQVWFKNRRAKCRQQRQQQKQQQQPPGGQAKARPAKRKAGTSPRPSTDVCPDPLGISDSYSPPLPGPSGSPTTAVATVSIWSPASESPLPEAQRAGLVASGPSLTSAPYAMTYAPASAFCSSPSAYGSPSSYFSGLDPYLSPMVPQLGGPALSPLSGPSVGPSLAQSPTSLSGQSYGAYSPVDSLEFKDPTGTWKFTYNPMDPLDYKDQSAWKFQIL
In short: as §1

Sequence | binding signal
GCGGCT | 1.05 fold enrichment (6-mer frequency, TF over GST control)
AGGCCT | 1.07 fold enrichment (6-mer frequency, TF over GST control)
AGGCTA | 1.19 fold enrichment (6-mer frequency, TF over GST control)
AGTTTA | 1.08 fold enrichment (6-mer frequency, TF over GST control)
GATAAC | 1.13 fold enrichment (6-mer frequency, TF over GST control)
TTGGGA | 1.04 fold enrichment (6-mer frequency, TF over GST control)
AGCCCA | 1.05 fold enrichment (6-mer frequency, TF over GST control)

biological target: ETV1 (Homo sapiens, UniProt P50549 1-477); assay: as above; conditions: protein: recombinant; tags: N-terminal GST; dsDNA, one strand shown
Sequence (P50549 whole entry): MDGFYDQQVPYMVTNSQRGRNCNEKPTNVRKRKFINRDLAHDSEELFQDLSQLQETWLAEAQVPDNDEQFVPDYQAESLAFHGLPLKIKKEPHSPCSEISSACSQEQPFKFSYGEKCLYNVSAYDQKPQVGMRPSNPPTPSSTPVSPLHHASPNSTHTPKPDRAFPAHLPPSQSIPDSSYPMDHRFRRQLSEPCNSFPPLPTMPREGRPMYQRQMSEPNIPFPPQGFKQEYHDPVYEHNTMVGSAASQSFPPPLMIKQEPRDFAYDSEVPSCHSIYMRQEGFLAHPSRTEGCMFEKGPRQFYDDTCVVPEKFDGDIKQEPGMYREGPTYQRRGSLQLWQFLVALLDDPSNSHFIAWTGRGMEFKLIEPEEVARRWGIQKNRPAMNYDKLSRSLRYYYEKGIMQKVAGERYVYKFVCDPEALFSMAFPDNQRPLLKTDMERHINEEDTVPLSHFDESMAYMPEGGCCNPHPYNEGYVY
In short: as §1

Sequence | binding signal
GTAGCC | 1 fold enrichment (6-mer frequency, TF over GST control)
CCTAGT | 1.02 fold enrichment (6-mer frequency, TF over GST control)
AGTTTA | 1.04 fold enrichment (6-mer frequency, TF over GST control)
GTCAAA | 1 fold enrichment (6-mer frequency, TF over GST control)

biological target: T2, ERF (Homo sapiens, UniProt P50548 1-548); assay: as above; conditions: protein: recombinant; tags: N-terminal GST; dsDNA, one strand shown
T2 sequence: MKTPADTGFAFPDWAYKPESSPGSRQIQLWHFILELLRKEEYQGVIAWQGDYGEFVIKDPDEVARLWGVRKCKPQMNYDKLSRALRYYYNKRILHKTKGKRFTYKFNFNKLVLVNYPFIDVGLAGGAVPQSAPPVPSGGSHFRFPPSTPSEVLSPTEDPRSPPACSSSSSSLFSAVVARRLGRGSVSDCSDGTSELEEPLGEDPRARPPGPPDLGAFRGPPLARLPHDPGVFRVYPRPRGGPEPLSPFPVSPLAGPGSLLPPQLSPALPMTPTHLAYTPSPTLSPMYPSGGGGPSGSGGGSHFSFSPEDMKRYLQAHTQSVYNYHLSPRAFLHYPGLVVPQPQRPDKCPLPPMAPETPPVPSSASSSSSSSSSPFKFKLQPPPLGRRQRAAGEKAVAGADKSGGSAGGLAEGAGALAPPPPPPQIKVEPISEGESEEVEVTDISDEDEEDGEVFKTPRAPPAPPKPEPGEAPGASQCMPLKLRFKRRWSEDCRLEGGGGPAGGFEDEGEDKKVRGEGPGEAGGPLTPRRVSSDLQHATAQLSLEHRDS
In short: as §1

Sequence | binding signal
GCGGCT | 1.08 fold enrichment (6-mer frequency, TF over GST control)
CCTAGT | 1 fold enrichment (6-mer frequency, TF over GST control)
AGTTTA | 1.01 fold enrichment (6-mer frequency, TF over GST control)
TCATAG | 1 fold enrichment (6-mer frequency, TF over GST control)

biological target: T3, ETV7 (Homo sapiens, UniProt Q9Y603 1-341); assay: as above; conditions: protein: recombinant; tags: N-terminal GST; dsDNA, one strand shown
T3 sequence: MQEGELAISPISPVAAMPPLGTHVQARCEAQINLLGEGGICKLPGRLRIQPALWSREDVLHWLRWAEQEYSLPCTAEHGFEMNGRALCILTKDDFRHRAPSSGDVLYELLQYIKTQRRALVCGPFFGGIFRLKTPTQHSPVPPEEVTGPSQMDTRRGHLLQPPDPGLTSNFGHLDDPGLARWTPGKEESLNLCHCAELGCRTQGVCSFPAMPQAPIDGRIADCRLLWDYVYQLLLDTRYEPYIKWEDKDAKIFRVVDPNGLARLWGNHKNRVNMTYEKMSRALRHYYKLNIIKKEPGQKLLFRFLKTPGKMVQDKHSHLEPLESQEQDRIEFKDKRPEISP
In short: as §1

Sequence | binding signal
AGGCCT | 1.01 fold enrichment (6-mer frequency, TF over GST control)
TGCGTC | 1.04 fold enrichment (6-mer frequency, TF over GST control)
AGTTTA | 1.02 fold enrichment (6-mer frequency, TF over GST control)
CGGCAC | 1 fold enrichment (6-mer frequency, TF over GST control)

biological target: ETV6 (Homo sapiens, UniProt P41212 1-452); assay: as above; conditions: protein: recombinant; tags: N-terminal GST; dsDNA, one strand shown
Sequence (P41212 whole entry): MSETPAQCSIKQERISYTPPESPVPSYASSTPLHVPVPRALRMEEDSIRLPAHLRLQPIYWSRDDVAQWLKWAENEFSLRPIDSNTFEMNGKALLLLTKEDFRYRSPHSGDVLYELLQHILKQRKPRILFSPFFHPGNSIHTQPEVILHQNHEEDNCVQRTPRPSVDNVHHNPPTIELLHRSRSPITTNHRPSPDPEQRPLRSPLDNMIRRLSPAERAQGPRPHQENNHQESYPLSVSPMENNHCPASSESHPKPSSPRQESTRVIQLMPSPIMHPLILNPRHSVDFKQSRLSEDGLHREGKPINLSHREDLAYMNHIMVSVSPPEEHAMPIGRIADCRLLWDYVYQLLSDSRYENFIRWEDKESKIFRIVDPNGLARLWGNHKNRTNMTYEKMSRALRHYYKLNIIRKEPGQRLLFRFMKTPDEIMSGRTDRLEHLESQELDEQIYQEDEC
In short: as §1

Sequence | binding signal
GCGGCT | 1 fold enrichment (6-mer frequency, TF over GST control)
AGTTTA | 1.12 fold enrichment (6-mer frequency, TF over GST control)
CGGCAC | 1.02 fold enrichment (6-mer frequency, TF over GST control)
